From PubChem BioAssay AID1159580 (chemical genetic matrix, 2015)
Out of some 5,500 compounds screened, about 2,000 (36%) were called active. About 18% were inconclusive and are not listed. Cut-off read from the data, not from the text of the source: active = normalized growth mostly below about 0.91 (no sharp cut-off); inconclusive = no clear call, values can overlap the other calls; inactive = mostly above about 0.92. The list shows a part of the results.

Assay: chemical genetic growth profiling, strain panel (AID 1159580);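 note: tested at 20 µM; growth read once vehicle control cultures reached saturation at 30 °C; 1 = growth at the plate median or of vehicle wells; lower values mean less growth of the strain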
Settings: growth OD

Measured: normalized growth

CC[C@H]1OC(=O)[C@H](C)[C@@H](O[C@H]2C[C@@](C)(OC)[C@@H](O)[C@H](C)O2)[C@H](C)[C@@H](O[C@@H]2O[C@H](C)C[C@H](N(C)C)[C@H]2O)[C@](C)(O)C[C@@H](C)/C(=N/OCOCCOC)[C@H](C)[C@@H](O)[C@]1(C)O
inactive: S. cerevisiae deletion strains, locus YJR075W, strain HOC1, stronger effect = lower value 0.989 | S. cerevisiae deletion strains, locus YKL009W, strain mrt4, stronger effect = lower value 1.01 | S. cerevisiae deletion strains, locus YKL068W, stronger effect = lower value 1 | S. cerevisiae deletion strains, locus YKL085W, strain MDH1 (second series), stronger effect = lower value 1 | S. cerevisiae deletion strains, locus YKL085W, strain MDH1, stronger effect = lower value 1 | S. cerevisiae deletion strains, locus YKL160W, strain elf1, stronger effect = lower value 1.02 | S. cerevisiae deletion strains, locus YKL190W, strain CNB1, stronger effect = lower value 1 | S. cerevisiae deletion strains, locus YKR001C, strain vps1, stronger effect = lower value 1.01 | S. cerevisiae deletion strains, locus YKR026C, strain gcn3, stronger effect = lower value 1 | S. cerevisiae deletion strains, locus YKR091W, strain srl3, stronger effect = lower value 1 | S. cerevisiae deletion strains, locus YLL001W, strain dnm1, stronger effect = lower value 1.02 | S. cerevisiae deletion strains, locus YLL026W, stronger effect = lower value 1.01 | S. cerevisiae deletion strains, locus YLL041C, strain sdh2, stronger effect = lower value 1.01 | S. cerevisiae deletion strains, locus YLR027C, strain aat2, stronger effect = lower value 1.01 | S. cerevisiae deletion strains, locus YLR039C, strain RIC1, stronger effect = lower value 0.968 | S. cerevisiae deletion strains, locus YLR058C, strain SHM2, stronger effect = lower value 0.998 | S. cerevisiae deletion strains, locus YLR102C, strain apc9, stronger effect = lower value 0.989 | S. cerevisiae deletion strains, locus YLR113W, strain HOG1, stronger effect = lower value 0.967 | S. cerevisiae deletion strains, locus YLR221C, strain rsa3, stronger effect = lower value 1.01 | S. cerevisiae deletion strains, locus YLR258W, strain gsy2, stronger effect = lower value 1.02 | S. cerevisiae deletion strains, locus YLR262C, strain YPT6 (second series), stronger effect = lower value 0.989 | S. cerevisiae deletion strains, locus YLR262C, strain YPT6, stronger effect = lower value 0.997 | S. cerevisiae deletion strains, locus YLR268W, strain sec22, stronger effect = lower value 1.03 | S. cerevisiae deletion strains, locus YLR320W, strain mms22, stronger effect = lower value 0.993 | S. cerevisiae deletion strains, locus YLR330W, strain CHS5, stronger effect = lower value 1.01 | S. cerevisiae deletion strains, locus YLR342W, strain FKS1 (second series), stronger effect = lower value 1.01 | S. cerevisiae deletion strains, locus YLR342W, strain FKS1, stronger effect = lower value 1.02 | S. cerevisiae deletion strains, locus YLR357W, strain rsc2, stronger effect = lower value 1.05 | S. cerevisiae deletion strains, locus YLR370C, strain arc18, stronger effect = lower value 1.01 | S. cerevisiae deletion strains, locus YLR371W, strain rom2, stronger effect = lower value 0.972 | S. cerevisiae deletion strains, locus YLR418C, strain cdc73, stronger effect = lower value 1.03 | S. cerevisiae deletion strains, locus YML016C, strain PPZ1, stronger effect = lower value 1.01 | S. cerevisiae deletion strains, locus YML032C, strain rad52, stronger effect = lower value 1.01 | S. cerevisiae deletion strains, locus YML120C, strain ndi1, stronger effect = lower value 1.01 | S. cerevisiae deletion strains, locus YML124C, strain tub3, stronger effect = lower value 0.999 | S. cerevisiae deletion strains, locus YMR058W, strain fet3, stronger effect = lower value 1.01 | S. cerevisiae deletion strains, locus YMR078C, strain ctf18, stronger effect = lower value 1.01 | S. cerevisiae deletion strains, locus YMR125W, strain sto1, stronger effect = lower value 1.01 | S. cerevisiae deletion strains, locus YMR129W, stronger effect = lower value 1.02 | S. cerevisiae deletion strains, locus YMR205C, strain PFK2, stronger effect = lower value 0.99 | S. cerevisiae deletion strains, locus YMR223W, strain ubp8, stronger effect = lower value 1.03 | S. cerevisiae deletion strains, locus YMR231W, strain pep5, stronger effect = lower value 1.01 | S. cerevisiae deletion strains, locus YMR307W, strain GAS1, stronger effect = lower value 1.02 | S. cerevisiae deletion strains, locus YNL067W, strain RPL9B, stronger effect = lower value 0.986 | S. cerevisiae deletion strains, locus YNL071W, strain lat1, stronger effect = lower value 0.955 | S. cerevisiae deletion strains, locus YNL183C, strain NPR1, stronger effect = lower value 0.937 | S. cerevisiae deletion strains, locus YNL209W, strain ssb2, stronger effect = lower value 1.01 | S. cerevisiae deletion strains, locus YNL233W, strain BNI4, stronger effect = lower value 0.977 | S. cerevisiae deletion strains, locus YNL248C, strain rpa49, stronger effect = lower value 1.03 | S. cerevisiae deletion strains, locus YNL250W, strain rad50, stronger effect = lower value 1.05 | S. cerevisiae deletion strains, locus YNL271C, strain bni1, stronger effect = lower value 1.01 | S. cerevisiae deletion strains, locus YNL298W, strain CLA4, stronger effect = lower value 1.02 | S. cerevisiae deletion strains, locus YNL307C, strain MCK1, stronger effect = lower value 1 | S. cerevisiae deletion strains, locus YNL322C, strain KRE1 (second series), stronger effect = lower value 1.01 | S. cerevisiae deletion strains, locus YNR049C, strain mso1, stronger effect = lower value 1.01 | S. cerevisiae deletion strains, locus YNR052C, strain pop2, stronger effect = lower value 1 | S. cerevisiae deletion strains, locus YOL006C, strain TOP1, stronger effect = lower value 0.92 | S. cerevisiae deletion strains, locus YOL012C, strain htz1 1.11 | S. cerevisiae deletion strains, locus YOL147C, strain pex11, stronger effect = lower value 1.01 | S. cerevisiae deletion strains, locus YOR001W, strain rrp6, stronger effect = lower value 1.01 | S. cerevisiae deletion strains, locus YOR061W, strain CKA2, stronger effect = lower value 1 | S. cerevisiae deletion strains, locus YOR069W, strain VPS5, stronger effect = lower value 1.01 | S. cerevisiae deletion strains, locus YOR070C, strain gyp1, stronger effect = lower value 1 | S. cerevisiae deletion strains, locus YOR080W, strain dia2, stronger effect = lower value 1.02 | S. cerevisiae deletion strains, locus YOR083W, strain WHI5, stronger effect = lower value 1.02 | S. cerevisiae deletion strains, locus YOR106W, strain vam3, stronger effect = lower value 1.03 | S. cerevisiae deletion strains, locus YOR136W, strain idh2, stronger effect = lower value 1.02 | S. cerevisiae deletion strains, locus YOR144C, strain elg1, stronger effect = lower value 1 | S. cerevisiae deletion strains, locus YOR184W, strain ser1, stronger effect = lower value 1.01 | S. cerevisiae deletion strains, locus YOR231W, strain MKK1, stronger effect = lower value 0.988 | S. cerevisiae deletion strains, locus YOR265W, strain rbl2, stronger effect = lower value 1.01 | S. cerevisiae deletion strains, locus YOR270C, strain vph1, stronger effect = lower value 1.01 | S. cerevisiae deletion strains, locus YOR290C, strain snf2, stronger effect = lower value 1.01 | S. cerevisiae deletion strains, locus YOR316C, strain cot1, stronger effect = lower value 0.994 | S. cerevisiae deletion strains, locus YPL051W, strain arl3, stronger effect = lower value 1.01 | S. cerevisiae deletion strains, locus YPL055C, strain LGE1, stronger effect = lower value 0.988 | S. cerevisiae deletion strains, locus YPL078C, strain atp4, stronger effect = lower value 1.01 | S. cerevisiae deletion strains, locus YPL106C, strain sse1, stronger effect = lower value 1.04 | S. cerevisiae deletion strains, locus YPL240C, strain hsp82, stronger effect = lower value 1.01 | S. cerevisiae deletion strains, locus YPL241C, strain CIN2, stronger effect = lower value 1 | S. cerevisiae deletion strains, locus YPL256C, strain CLN2, stronger effect = lower value 0.994 | S. cerevisiae deletion strains, locus YPR119W, strain clb2, stronger effect = lower value 0.989 | S. cerevisiae deletion strains, locus YPR141C, strain kar3, stronger effect = lower value 1.01 | S. cerevisiae deletion strains, locus YPR163C, strain tif3, stronger effect = lower value 1 | S. cerevisiae deletion strains, locus YPR167C, strain met16, stronger effect = lower value 1.01 | S. cerevisiae deletion strains, strain wtn01, stronger effect = lower value 1.02 | S. cerevisiae strains, strain wild type, stronger effect = lower value 1.01
